Experimental data reported in publication PMC5540273 (PLoS ONE, 2017).

Legend:
Conditions in all cases: concentration: 1 μM, replicates: in singlicate; n = 1
ERK1 = system: T1, ERK1
T1 construct: gene MAPK3

ERK2 = system: T2, ERK2
T2 construct: gene MAPK1

ERK3 = system: T3, ERK3
T3 construct: gene MAPK6

ERK4 = system: T4, ERK4
T4 construct: gene MAPK4

ERK5 = system: T5, ERK5
T5 construct: gene MAPK7

ERK8 = system: T6, ERK8
T6 construct: gene MAPK15

ERN1 = system: ERN1
FAK = system: T7, FAK
T7 construct: gene PTK2

FER = system: FER
FES = system: FES
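Also: KINOMEscan kinase panel screen.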

Cl.c1ccc(-c2ccc3c(Nc4ccc5[nH]ccc5c4)ccnc3c2)nc1 [GW440138]
%Inh (ERK1): 8% | %Inh (ERK2): 0% | %Inh (ERK3): 0% | %Inh (ERK4): 6% | %Inh (ERK5): 0% | %Inh (ERK8): 0% | %Inh (ERN1): 0% | %Inh (FAK): 0% | %Inh (FER): 0% | %Inh (FES): 0%

CCCCc1nn2ncccc2c1-c1ccnc(Nc2ccc(N3CCN(C)CC3)cc2)n1 [GW684941]
%Inh (ERK1): 0% | %Inh (ERK2): 0% | %Inh (ERK3): 46% | %Inh (ERK4): 0% | %Inh (ERK5): 0% | %Inh (ERK8): 63% | %Inh (ERN1): 0% | %Inh (FAK): 0% | %Inh (FER): 47% | %Inh (FES): 14%

Cc1ccc(C(=O)Nc2ccc(Nc3ccnc4cc(-c5nccs5)ccc34)cc2O)cc1.Cl [GW494702]
%Inh (ERK1): 0% | %Inh (ERK2): 0% | %Inh (ERK3): 0% | %Inh (ERK4): 0% | %Inh (ERK5): 0% | %Inh (ERK8): 11% | %Inh (ERN1): 0% | %Inh (FAK): 0% | %Inh (FER): 34% | %Inh (FES): 24%

Cc1ccc(F)c(C(=O)Nc2cccc(-c3nn4ccccc4c3-c3ccnc(Nc4cccc(F)c4)n3)c2)c1F [GSK361061]
%Inh (ERK1): 26% | %Inh (ERK2): 0% | %Inh (ERK3): 16% | %Inh (ERK4): 21% | %Inh (ERK5): 0% | %Inh (ERK8): 0% | %Inh (ERN1): 25% | %Inh (FAK): 0% | %Inh (FER): 40% | %Inh (FES): 0%

c1ccc(-c2n[nH]cc2Nc2ccnc3ccccc23)nc1 [GW694077]
%Inh (ERK1): 0% | %Inh (ERK2): 0% | %Inh (ERK3): 7% | %Inh (ERK4): 0% | %Inh (ERK5): 0% | %Inh (ERK8): 25% | %Inh (ERN1): 22% | %Inh (FAK): 0% | %Inh (FER): 0% | %Inh (FES): 0%

O=C(Nc1cccc(Oc2ccc3nc(NC(=O)C4CC4)cn3n2)c1)c1ccccc1C(F)(F)F
%Inh (ERK1): 0% | %Inh (ERK2): 0% | %Inh (ERK3): 0% | %Inh (ERK4): 0% | %Inh (ERK5): 0% | %Inh (ERK8): 20% | %Inh (ERN1): 0% | %Inh (FAK): 9% | %Inh (FER): 0% | %Inh (FES): 22%

Nc1n[nH]c2cnc(-c3ccccc3)cc12 [SB-642124]
%Inh (ERK1): 0% | %Inh (ERK2): 0% | %Inh (ERK3): 0% | %Inh (ERK4): 25% | %Inh (ERK5): 0% | %Inh (ERK8): 6% | %Inh (ERN1): 13% | %Inh (FAK): 0% | %Inh (FER): 0% | %Inh (FES): 0%

COCCOCCOc1cc2ncc3c4ccc(C#N)cc4[nH]c3c2cc1OC
%Inh (ERK1): 9% | %Inh (ERK2): 6% | %Inh (ERK3): 2% | %Inh (ERK4): 0% | %Inh (ERK5): 0% | %Inh (ERK8): 36% | %Inh (ERN1): 0% | %Inh (FAK): 16% | %Inh (FER): 0% | %Inh (FES): 17%

Cc1ccc(C(=O)N2CC[C@@H](O)C2)cc1-n1c(C)cc(OCc2ccc(F)cc2F)c(Br)c1=O
%Inh (ERK1): 0% | %Inh (ERK2): 0% | %Inh (ERK3): 0% | %Inh (ERK4): 9% | %Inh (ERK5): 0% | %Inh (ERK8): 0% | %Inh (ERN1): 0% | %Inh (FAK): 0% | %Inh (FER): 1% | %Inh (FES): 0%

Cl.c1ccc(-c2ccc3c(Nc4ccc5[nH]ncc5c4)ccnc3c2)nc1 [GW440137]
%Inh (ERK1): 10% | %Inh (ERK2): 0% | %Inh (ERK3): 4% | %Inh (ERK4): 34% | %Inh (ERK5): 0% | %Inh (ERK8): 0% | %Inh (ERN1): 5% | %Inh (FAK): 0% | %Inh (FER): 15% | %Inh (FES): 0%
